{
  "source": "PubChem BioAssay (NCI)",
  "note": "The panel holds about 83,000 compounds, 20% with a hit somewhere; the sample as a whole holds those more often.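 Single-concentration screen, 48 h exposure, 96-well plates. Endpoint: percent growth. Below 10 = active.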 A number with no mark means an inactive call. Activity calls are given as the source filed them.",
  "data": [
    {"tested_on": "COLO 205 colon", "test": "NCI-60 one-dose screen, 48 h (100 = growth as untreated, 0 = no growth, -100 = all killed)", "conditions": "10 µM unless noted", "description": "Cells are grown in 96 well plates and exposed to the test compound for 48 hours. Compounds are tested at a single concentration, which is 10^-5 M for most compounds. The reported endpoint is percent growth (GI% or GIPRCNT), where numbers from 0 - 100% represent growth inhibition, and numbers from -100% - 0 represent cell death. For example, a value of 40 represents 60% growth inhibition. A value of 0 means no net growth occurred over the course of the experiment. A value of -40 indicates 40% of cells at the beginning of the experiment died by the end of the experiment. A value of -100 means all cells are dead at the end of the experiment.\nNCI-60 Human Tumor Cell Lines Screen was performed using the standard one-dose NCI protocol, which is described in more detail at https://dtp.cancer.gov/discovery_development/nci-60/default.htm.\nCompounds with GIPRCNT values below 10 were considered active. Activity score was based on GIPRCNT using the following formula: […]\nScore is 0 for GIPRCNT values of 100 or above, 50 for GIPRCNT values of 0, and 100 for GIPRCNT values of -100.", "values": [
      {"smiles": "Cc1cc(S(=O)(=O)N(C)C)cc(NCC(=O)NC(=O)NCC(C)C)c1C", "growth": "109%"},
      {"smiles": "COc1ccc(-c2nc3ccc(-c4nnc(SCC(=O)Nc5ccc(C(=O)/C=C/c6ccc(Cl)cc6)cc5)o4)cc3[nH]2)cc1", "growth": "117%"},
      {"smiles": "O=C(c1ccc(Cl)cc1)C1[C@H](c2ccc(Cl)cc2)[C@@H](c2ccccc2)NC12C(=O)Nc1ccccc12", "note": "(stereo not given in full)", "growth": "73%"},
      {"smiles": "Oc1ccc(CSc2nnc(-c3ccc(Cl)cc3)n2-c2ccccc2)c2cccnc12", "growth": "88.9%"},
      {"smiles": "COC(=O)C[Se]C(=O)Cc1c(C)n(C(=O)c2ccc(Cl)cc2)c2ccc(OC)cc12", "growth": "49.5%"},
      {"smiles": "Cc1ccc(-c2cc3nc(C(Cl)Cl)nc(-c4ccco4)n3n2)cc1", "growth": "-39.4% (active)"},
      {"smiles": "NS(=O)(=O)c1ccc(-n2cc(CN3CCNCC3)nn2)cc1", "growth": "116%"},
      {"smiles": "CS(=O)(=O)Nc1cc(-c2ccc3ncc(C#N)c(NCc4ccccc4)c3c2)cnc1Cl", "growth": "6.54% (active)"},
      {"smiles": "CCN(CC)c1ccc2c(c1)Oc1nc(N)c(C#N)c(N)c1C2Sc1ccc(F)cc1", "note": "(stereo not given)", "growth": "-58.5% (active)"},
      {"smiles": "CC1(C)CC[C@]2(C(=O)O)CC[C@]3(C)C(=CC[C@@H]4[C@@]5(C)CC/C(=N\\OCCC#N)C(C)(C)[C@@H]5CC[C@]43C)[C@@H]2C1", "growth": "111%"},
      {"smiles": "O=C(NCc1ncc[nH]1)c1ccc(-c2nc3ccc4[nH]ncc4c3c3c2CCCC3)cc1", "growth": "-10.4% (active)"},
      {"smiles": "NC(N)=Nc1ccc(Oc2cccc(NC(N)=Nc3ccc(Br)cc3)c2)cn1", "growth": "16.5%"},
      {"smiles": "Cn1cc(-c2nc(N)nnc2-c2c[nH]c3ccc(Br)cc23)c2cc(Br)ccc21", "growth": "36.3%"},
      {"smiles": "CS(=O)(=O)Nc1cc(-c2ccc3ncc(C#N)c(N[C@H](CO)c4ccccc4)c3c2)cnc1Cl", "growth": "57%"},
      {"smiles": "COc1ccc(OC)c(-c2nc(SCC(=O)c3ccc(Br)cc3)nc(Nc3ccc(S(N)(=O)=O)cc3)c2C#N)c1", "growth": "68.4%"},
      {"smiles": "Cc1ccc2sc3c(c2c1)OC(N)=C(C#N)C3c1cccc(F)c1", "note": "(stereo not given)", "growth": "-40.3% (active)"},
      {"smiles": "O=C(O)c1ccc(-n2cc(CNc3cc(F)c(F)c(F)c3)c(-c3ccc(F)cc3)n2)cc1", "growth": "131%"},
      {"smiles": "Cc1ccc(-n2cc(/C=N/NC(=O)c3ccncc3)c(-c3ccc(S(C)(=O)=O)cc3)n2)cc1", "growth": "104%"},
      {"smiles": "CC(C)(C)c1ccc(C(=O)Nc2sc3c(c2C(N)=O)CC/C(=N\\O)C3)cc1", "growth": "4.38% (active)"},
      {"smiles": "Oc1cccc2ccc(-c3nnc(SCc4ccc(O)c5ncccc45)o3)nc12", "growth": "31.7%"},
      {"smiles": "COc1cc(-c2nn(C(C)(C)C)cc2-c2ccnc(NCCCNS(=O)(=O)c3ccc(Cl)cc3)n2)ccc1Cl", "growth": "81.5%"},
      {"smiles": "O=c1[nH]c2ccccc2cc1CSc1ccccc1Nc1nccc(-c2ccc(Cl)cc2)n1", "growth": "125%"},
      {"smiles": "Cc1cc(-c2ccc(Cl)cc2)n(Cc2nnc(SCC(=O)Nc3ccc(S(N)(=O)=O)cc3)n2-c2ccc([N+](=O)[O-])cc2)n1", "growth": "97%"},
      {"smiles": "O=C(CCn1cc[n+](CC(=O)c2ccc(-c3ccccc3)cc2)c1)Nc1cccc2cccnc12", "growth": "72.8%"},
      {"smiles": "CC(C)(C)c1ccc(CC(=O)Nc2sc3c(c2C(N)=O)CCC(=O)C3)cc1", "growth": "-34.4% (active)"},
      {"smiles": "CC1(COc2ccc3ncc(C#Cc4cncc(C(=O)Nc5cccc(C(F)(F)F)c5)c4)n3n2)COC1", "growth": "80.7%"},
      {"smiles": "COc1ccc(N2C(=O)c3cc(Cl)ccc3NC2SCc2ccccc2)cc1", "note": "(stereo not given)", "growth": "114%"},
      {"smiles": "CC1=NC2=NN3C(=NN2C(c2ccccc2)=C1)N=NC(c1ccc(Br)cc1)=C3c1ccc(Br)cc1", "growth": "112%"},
      {"smiles": "COc1ccc(NC(=O)CSc2nnc(-c3ccc4nc(-c5ccc(OC)c(OC)c5)[nH]c4c3)o2)cc1OC", "growth": "113%"},
      {"smiles": "O=C(NNc1nc2cc(F)ccc2n2c(CN3CCC(O)C3)ccc12)c1cnccn1", "note": "(stereo not given)", "growth": "8.58% (active)"},
      {"smiles": "C#C[C@]1(O)CC[C@H]2[C@@H]3CC=C4c5sc(-c6ccc7c(c6)OCO7)nc5CC[C@]4(C)[C@H]3CC[C@@]21C", "growth": "51.9%"},
      {"smiles": "Clc1cccc(/C=N/Nc2nc(N/N=C/c3cccc(Cl)c3Cl)nc(N3CCCCC3)n2)c1Cl", "growth": "90.3%"},
      {"smiles": "Cn1cc(CNc2nc3ccc(OC/C(=C/F)CN)cc3o2)ccc1=O", "growth": "110%"},
      {"smiles": "COc1ccc2c(c1)c(-c1cc(N)n3nc(-c4cn(C)c5ccc(OC)cc45)cc3n1)cn2C", "growth": "123%"},
      {"smiles": "COc1cc(-c2nc3sccn3c2-c2ccnc(S(C)(=O)=O)n2)ccc1F", "growth": "114%"},
      {"smiles": "COc1cc2nc(Cl)nc(Nc3cccc(C4=Nc5c(N)nc(N)nc5NC(c5ccccc5)C4)c3)c2cc1OC", "note": "(stereo not given)", "growth": "99.8%"},
      {"smiles": "NC(N)=Nc1ccc(Oc2ccc(Nc3ccc(Cl)c(C(F)(F)F)c3)cc2)cc1", "growth": "20%"},
      {"smiles": "CS(=O)(=O)c1ncc(-c2ccccc2)cn1", "growth": "108%"},
      {"smiles": "NS(=O)(=O)c1ccc(Nc2nc(Nc3ccccc3)nc3nnc(SCC(=O)NC4CCCCC4)n23)cc1", "growth": "110%"},
      {"smiles": "CCNC(=O)N1CCc2cc(OC)c(OCCc3ccc(OC)c(N)c3)cc2C1c1cc(C)c(C)cc1C", "note": "(stereo not given)", "growth": "55.9%"}
    ]}
  ]
}
